Records with an inconclusive call do not appear. Unmarked numbers belong to inactive results. Active and inactive are the calls of the source. Calls follow the shape of the dose curve; as a rule, active = well fitted inhibition curve with a large enough effect; inconclusive = small, poorly fitted or top-dose-only effect; inactive = flat fitted curve, though single readings scatter.
% is scaled to controls: 0 for no effect and ±100 for the full control effect; potency is read from the fitted curve at half-maximal effect.

This experiment concerns NIH3T3. Nature of the experiment: Cytotoxic Profiling of Annotated Libraries Using Quantitative High-Throughput Screening (AID 1296008). Also: nearly all actives have a fitted effect of over 60% in size. Conditions: Five cell lines viability, CellTiter-Glo ATP luminescence, 48-72 h; max response: stronger effect = lower value. The gist of the method: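 Compounds were pin-transferred onto cells and incubated 48 or 72 hr at 37 degree Celsius, 95% humidity. CellTiter-Glo was added, plates sat 10 min at room temperature, then ATP-coupled luminescence was imaged as the viability read-out.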
A general note: ATP-based viability assays read luminescence as a measure of living cells.
Regarding `CC(=O)O[C@@H]1[C@H](O)[C@@H](O[C@@H]2O[C@@H](C)[C@H](O[C@@H]3OC[C@@H](O)[C@H](O[C@@H]4OC[C@@H](O)[C@H](O)[C@H]4O)[C@H]3O)[C@@H](O[C@@H]3O[C@H](CO)[C@@H](O)[C@H](O)[C@H]3O)[C@H]2O)[C@H](OC(=O)[C@]23CCC(C)(C)C[C@H]2C2=CCC4[C@@]5(C)CC[C@H](O[C@@H]6O[C@H](C(=O)O)[C@@H](O)[C@H](O[C@@H]7OC[C@@H](O)[C@H](O)[C@H]7O)[C@H]6O[C@@H]6O[C@H](CO)[C@H](O)[C@H](O)[C@H]6O)[C@@](C)(C=O)C5CC[C@@]4(C)[C@]2(C)CC3)O[C@@H]1C` (some centres not stated), the call was inactive.
Regarding `O=C(Nc1ccc(S(=O)(=O)C(F)(F)F)cc1)C1=CCN(c2ncccc2C(F)(F)F)CC1`, the Potency is 16.4 µM (active).
Turning to `COc1ccc(-c2ccc3c(N4CCOCC4)nc(N4CC(C)OC(C)C4)nc3n2)cc1CO` (configuration not stated), the Potency was 1.84 µM (active).
In the case of `Cc1cccc(C)c1OCc1cc(C(=O)N2CCC(c3ccncc3)CC2)no1`, the max response was -17.2%.
On to `NCc1ccc(Nc2ncc(F)c(Nc3ccccc3)n2)cc1`, for which the Potency is 14.6 µM (active).
On the same count and under the same terms, the same measure for `CC(=O)OC12COC1CC(O)C1(C)C(=O)C(O)C3=C(C)C(OC(=O)C(O)C(NC(=O)OC(C)(C)C)c4ccccc4)CC(O)(C(OC(=O)c4ccccc4)C21)C3(C)C` (configuration not stated): 0.0164 µM (active); for `C[C@@H]1C[C@H]2O[C@@H]2/C=C\C=C\C(=O)Cc2c(Cl)c(O)cc(O)c2C(=O)O1`: 1.74 µM (active); for `N=c1nc2n(cc1F)C1OC(CO)C(O)C1O2` (configuration not stated): 2.06 µM (active).
On to `c1cn2cc(-c3ccc4cn[nH]c4c3)nc(Nc3ccc(N4CCOCC4)cc3)c2n1`, for which the max response was -11.5%.
For `C#CC[C@H](c1nc2cc(Cl)ccc2c(=O)n1Nc1ccccc1)N(CCCN)C(=O)c1cccc(Cl)c1F`, the Potency is 10.3 µM (active).
Regarding `Cc1cc(C)c(Nc2ccnc(Nc3ccc(C#N)cc3)n2)c(C)c1`, the Potency was 13 µM (active).
On to `CCCC(=O)O[C@@H]1[C@@H]2[C@@H](OC(C)=O)[C@]3(C)C(=O)[C@H]4[C@@H](OC(C)=O)C(C)(C)C[C@H]4[C@]3(C)C(=O)[C@@]2(OC(C)=O)C[C@@H]1C`, for which the molecule was called inactive.
Regarding `O=C(c1ccc(/C=C/c2n[nH]c3ccccc23)cc1)N1CCNCC1`, the Potency was 4.61 µM (active).
As for `COC1=CC(=O)CC(C)C12Oc1cc(OC)cc(O)c1C2=O` (configuration not stated), the molecule was called inactive.
For `O=C(/C=C/c1ccccc1)OC[C@]12O[C@H]1[C@@H](O)[C@@H]1C=CO[C@@H](O[C@@H]3O[C@H](CO)[C@@H](O)[C@H](O)[C@H]3O)[C@@H]12`, the outcome was inactive.
In the case of `Cc1nc(Nc2n[nH]c3c2CN(C(=O)NC(CN(C)C)c2ccccc2)C3(C)C)c2sccc2n1` (configuration not stated), the Potency was 8.2 µM (active).
For `C[C@H]1C(=O)N2c3ccccc3[C@@]3(O)C[C@@H]4C(=O)N[C@](C)(c5nc6ccccc6c(=O)n54)N1[C@@H]23`, the max response was -0.721%.
For `O=C(O)/C=C/c1ccc(-c2ccc(O)c(C34CC5CC(CC(C5)C3)C4)c2)cc1`, the Potency was 0.92 µM (active).
On to `CC1=C(C(=O)O[C@@H]2O[C@H](COC3OCC(O)C(O)C3O)[C@@H](O)[C@H](O)[C@H]2O)C(C)(C)CCC1` (some centres not stated), for which the max response was -7.14%.
In the case of `C=C1C(=O)O[C@@H]2C/C(C)=C\C(=O)/C=C(\C)[C@@H](OC(=O)/C(C)=C\C)[C@H](O)[C@@H]12`, the Potency was 10.1 µM (active).
On to `O=C(c1cc2c(cc1F)OC(c1ccc(F)cc1)(c1ccc(Cl)cc1Cl)O2)N1CCOCC1` (configuration not stated), for which the max response is -3.07%.
Take `C/C=C/C=C/C=C/C(=O)OC1C=C(C=O)C(O)(C(=O)O)C2(C)CCCC(C)(C)C12` (configuration not stated): the max response is 3.49%.
For `CO[C@H]1C[C@@H]2CC[C@@H](C)[C@@](O)(O2)C(=O)C(=O)N2CCCC[C@H]2C(=O)O[C@H]([C@H](C)C[C@@H]2CC[C@@H](OP(C)(C)=O)[C@H](OC)C2)CC(=O)[C@H](C)/C=C(\C)[C@@H](O)[C@@H](OC)C(=O)[C@H](C)C[C@H](C)/C=C/C=C/C=C/1C`, the max response was -16.2%.
Take `Cc1cc(-c2cc(O)ccc2Cl)cc2nnc(Nc3ccc(OCCN4CCCC4)cc3)nc12`: the Potency was 11.6 µM (active).
As to `NC(=O)c1csc(C2OC(CO)C(O)C2O)n1` (configuration not stated), the max response is -7.35%.
As to `Cc1ccc(S(=O)(=O)Nc2ccccc2N2CCCCC2)s1`, the max response is 2.48%.
With `COc1cc(C(=O)NC2CCN(C)CC2)c(F)cc1Nc1ncc2c(n1)N(C1CCCC1)CC(F)(F)C(=O)N2C`, the Potency is 0.82 µM (active).
